# Measurements as given in PubChem BioAssay (EPA / NIEHS).
# Calls of active or inactive are those of the source. Rule for the calls: active = hit-call score of the fitted dose curve at least 0.9, where 1 is the maximum; inactive = score below 0.9.
# Columns and labels:
# Conditions in all cases: mRNA level, 48 h; actives raise or lower the signal
# [1] = read-out: Insulin-like growth factor-binding protein 1 (IGFBP1), IGFBP1 (gene 3484); assay: LTEA_HepaRG_IGFBP1: Life Technologies and Expression Analysis (LTEA) Assay for Insulin-like growth factor-binding protein 1 (IGFBP1) using HepaRG (AID 2283508)
# Method in brief: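 HepaRG cells, plated 48 h then switched to serum-free induction medium, exposed in duplicate for 48 h to 8-point half-log series from 100 uM in 0.5% DMSO. mRNA measured by qRT-PCR, normalized to ACTB/GAPDH/POLR2A; bidirectional fit versus DMSO.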
# [2] = read-out: Interleukin 6 (IL6), IL6 (gene 3569); assay: LTEA_HepaRG_IL6: Life Technologies and Expression Analysis (LTEA) Assay for Interleukin 6 (IL6) using HepaRG (AID 2283509)
# Method in brief: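 HepaRG cells exposed in duplicate for 48 h to eight half-log concentrations, top 100 uM, in 0.5% DMSO serum-free induction medium. mRNA measured by qRT-PCR, normalized to ACTB, GAPDH and POLR2A. Bidirectional fit versus DMSO.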
# [3] = read-out: Interleukin 6 Receptor (IL6R), IL6R (gene 3570); assay: LTEA_HepaRG_IL6R: Life Technologies and Expression Analysis (LTEA) Assay for Interleukin 6 Receptor (IL6R) using HepaRG (AID 2283510);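 for AC50: TaqMan qRT-PCR signal normalized to ACTB GAPDH and POLR2A housekeeping genes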
# Method in brief: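 Readout is IL6R transcript level by TaqMan qRT-PCR, normalized to three housekeeping genes and fitted bidirectionally against 0.5% DMSO controls. Human HepaRG cells received chemicals for 48 h in serum-free induction medium, highest concentration 100 uM.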
# [4] = read-out: Potassium channel subfamily K member 1 (KCNK1), KCNK1 (gene 3775); assay: LTEA_HepaRG_KCNK1: Life Technologies and Expression Analysis (LTEA) Assay for Potassium channel subfamily K member 1 (KCNK1) using HepaRG (AID 2283511)
# Method in brief: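 Differentiated HepaRG cells, 48 h exposure in serum-free induction medium with 0.5% DMSO; 8 concentrations, half-log from 100 uM, duplicate. KCNK1 mRNA by qRT-PCR, normalized to ACTB, GAPDH, POLR2A; bidirectional fit vs DMSO.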
# [5] = read-out: Keratin 19 (KRT19), KRT19 (gene 3880); assay: LTEA_HepaRG_KRT19: Life Technologies and Expression Analysis (LTEA) Assay for Keratin 19 (KRT19) using HepaRG (AID 2283512)
# Method in brief: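 Differentiated HepaRG cells in serum-free induction medium, exposed 48 h in duplicate to 8 half-log concentrations up to 100 uM in 0.5% DMSO. KRT19 mRNA by qRT-PCR, normalized to ACTB, GAPDH, POLR2A; bidirectional fit vs DMSO.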
# [6] = read-out: JUN Transcription Factor, JUN (gene 3725); assay: LTEA_HepaRG_JUN: Life Technologies and Expression Analysis (LTEA) Assay for JUN Transcription Factor using HepaRG (AID 2283513)
# Method in brief: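 Cells plated 48 h, medium switched to serum-free induction medium, then dosed 48 h (100 uM top, half-log dilutions, 0.5% DMSO). RNA isolated; JUN measured by qRT-PCR against three housekeeping genes; gain or loss fitted relative to DMSO.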
# [7] = read-out: Lipase C (LIPC), LIPC (gene 3990); assay: LTEA_HepaRG_LIPC: Life Technologies and Expression Analysis (LTEA) Assay for Lipase C (LIPC) using HepaRG (AID 2283514)
# Method in brief: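 HepaRG cells, 48 h after plating, treated in duplicate for 48 h in serum-free induction medium over 8 half-log concentrations from 100 uM, 0.5% DMSO. LIPC mRNA by TaqMan qRT-PCR normalized to ACTB/GAPDH/POLR2A; bidirectional fit versus DMSO.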
# [8] = read-out: Lipoprotein lipase (LPL), LPL (gene 4023); assay: LTEA_HepaRG_LPL: Life Technologies and Expression Analysis (LTEA) Assay for Lipoprotein lipase (LPL) using HepaRG (AID 2283515)
# Method in brief: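 Differentiated HepaRG cells, plated 48 h, then exposed 48 h in serum-free induction medium to 8 concentrations (top 100 uM, half-log steps) in 0.5% DMSO, duplicate. LPL mRNA measured by qRT-PCR, normalized to ACTB, GAPDH and POLR2A.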
# [9] = read-out: MicroRNA 122 (MIR122), gene 406906; assay: LTEA_HepaRG_MIR122: Life Technologies and Expression Analysis (LTEA) Assay for MicroRNA 122 (MIR122) using HepaRG (AID 2283516); note: the transcript read is the microRNA miR-122
# Method in brief: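 HepaRG plated 48 h, switched to serum-free induction medium, then treated in duplicate for 48 h (100 uM top, half-log steps, 0.5% DMSO vehicle). RNA isolated, qRT-PCR performed, concentration-response fitted both directions relative to DMSO.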
# [10] = read-out: matrix metalloproteinase-10 (MMP10), MMP10 (gene 4319); assay: LTEA_HepaRG_MMP10: Life Technologies and Expression Analysis (LTEA) Assay for matrix metalloproteinase-10 (MMP10) using HepaRG (AID 2283517)
# Method in brief: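 Differentiated HepaRG cells in serum-free induction medium exposed 48 h in duplicate to 8-point half-log series up to 100 uM in 0.5% DMSO. mRNA quantified by qRT-PCR, normalised to ACTB, GAPDH, POLR2A; bidirectional fit versus DMSO.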
# MYC, MYC (gene 4609) = assay: LTEA_HepaRG_MYC: Life Technologies and Expression Analysis (LTEA) Assay for MYC using HepaRG (AID 2283518)
# Method in brief: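 Differentiated HepaRG cells exposed 48 h in serum-free induction medium to 8 concentrations (top 100 uM, half-log steps; 0.5% DMSO), duplicate. MYC mRNA measured by Fluidigm qRT-PCR, normalized to ACTB, GAPDH, POLR2A; bidirectional fit versus DMSO.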
# [11] = read-out: matrix metalloproteinase-3 (MMP3), MMP3 (gene 4314); assay: LTEA_HepaRG_MMP3: Life Technologies and Expression Analysis (LTEA) Assay for matrix metalloproteinase-3 (MMP3) using HepaRG (AID 2283519)
# Method in brief: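 HepaRG cells (~100,000/well) in serum-free induction medium were dosed in duplicate for 48 h with an 8-point half-log series from 100 uM, 0.5% DMSO. MMP3 mRNA was quantified by Fluidigm TaqMan qRT-PCR, normalized to three housekeeping genes.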
# [12] = read-out: Paternally Expressed 10 (PEG10), PEG10 (gene 23089); assay: LTEA_HepaRG_PEG10: Life Technologies and Expression Analysis (LTEA) Assay for Paternally Expressed 10 (PEG10) using HepaRG (AID 2283520)
# Method in brief: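 HepaRG, 48 h post-plating → serum-free induction medium → 48 h chemical exposure (duplicate, 8-pt, max 100 uM, half-log, 0.5% DMSO) → lysis in RLT → TaqMan qRT-PCR for PEG10, ACTB/GAPDH/POLR2A normalisation.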
# [13] = read-out: Nuclear factor NF-kappa-B p105 subunit (Homo sapiens) (UniProt P19838); assay: LTEA_HepaRG_NFKB1: Life Technologies and Expression Analysis (LTEA) Assay for Nuclear Factor Kappa B Subunit 1 (NFKB1) using HepaRG (AID 2283521);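 for outcome: TaqMan qRT-PCR transcript normalised to ACTB GAPDH and POLR2A housekeeping genes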
# Method in brief: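 Differentiated human HepaRG cells were exposed for 48 h in serum-free induction medium to eight concentrations (top 100 uM, half-log steps, 0.5% DMSO), in duplicate. NFKB1 mRNA was measured by TaqMan qRT-PCR, normalized to ACTB/GAPDH/POLR2A, and fitted bidirectionally against DMSO.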
# [14] = read-out: Protein phosphatase 2A (PPP2R4), PTPA (gene 5524); assay: LTEA_HepaRG_PPP2R4: Life Technologies and Expression Analysis (LTEA) Assay for Protein phosphatase 2A (PPP2R4) using HepaRG (AID 2283522)
# Method in brief: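 Readout is PPP2R4 transcript level by microfluidic qRT-PCR after 48 h chemical treatment of human HepaRG liver cells. Concentrations spanned 100 uM downward in half-log steps; gain or loss of signal was fitted relative to DMSO.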
# [15] = read-out: Phosphatase and tensin (PTEN), PTEN (gene 5728); assay: LTEA_HepaRG_PTEN: Life Technologies and Expression Analysis (LTEA) Assay for Phosphatase and tensin (PTEN) using HepaRG (AID 2283523)
# Method in brief: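 HepaRG cells, 48 h after plating, exposed in duplicate for 48 h in serum-free induction medium to 8 half-log concentrations up to 100 uM (0.5% DMSO). PTEN mRNA by qRT-PCR, normalized to ACTB, GAPDH, POLR2A; bidirectional fit versus DMSO.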
# [16] = read-out: solute carrier (SLC22A1), SLC22A1 (gene 6580); assay: LTEA_HepaRG_SLC22A1: Life Technologies and Expression Analysis (LTEA) Assay for solute carrier (SLC22A1) using HepaRG (AID 2283524)
# Method in brief: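 Differentiated human HepaRG cells in serum-free induction medium, exposed 48 h in duplicate to 8-point half-log series from 100 µM top in 0.5% DMSO. SLC22A1 mRNA by TaqMan qRT-PCR normalized to ACTB, GAPDH, POLR2A; bidirectional fit versus DMSO.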
# [17] = read-out: Pyruvate Dehydrogenase Kinase 4 (PDK4), PDK4 (gene 5166); assay: LTEA_HepaRG_PDK4: Life Technologies and Expression Analysis (LTEA) Assay for Pyruvate Dehydrogenase Kinase 4 (PDK4) using HepaRG (AID 2283525)
# Method in brief: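 HepaRG cells plated 48 h, then switched to serum-free induction medium and exposed in duplicate for 48 h to 8 half-log concentrations from 100 uM in 0.5% DMSO. PDK4 mRNA measured by qRT-PCR, normalized to ACTB, GAPDH and POLR2A; bidirectional fit versus DMSO.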
# [18] = read-out: NAD(P)H dehydrogenase [quinone] 1 (NQO1), NQO1 (gene 1728); assay: LTEA_HepaRG_NQO1: Life Technologies and Expression Analysis (LTEA) Assay for NAD(P)H dehydrogenase [quinone] 1 (NQO1) using HepaRG (AID 2283526)
# Method in brief: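 HepaRG, 48 h post-plating → serum-free induction medium → test chemical 48 h (duplicate, 100 uM top, half-log x8, 0.5% DMSO) → RNA isolation → qRT-PCR, ACTB/GAPDH/POLR2A normalization; bidirectional curve fit vs DMSO baseline.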
# [19] = read-out: Nuclear factor erythroid 2-related factor 2 (Homo sapiens) (UniProt Q16236); assay: LTEA_HepaRG_NFE2L2: Life Technologies and Expression Analysis (LTEA) Assay for Nuclear factor erythroid 2-related factor 2 (NFE2L2) Transcription Factor using HepaRG (AID 2283527);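 for outcome: TaqMan qRT-PCR transcript level normalised to ACTB GAPDH and POLR2A housekeeping genes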
# Method in brief: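 Differentiated human HepaRG cells, serum-free induction medium, exposed 48 h in duplicate to eight half-log concentrations up to 100 uM in 0.5% DMSO. NFE2L2 mRNA by Fluidigm TaqMan qRT-PCR, normalised to ACTB, GAPDH, POLR2A; bidirectional change versus DMSO.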
# Sequence of Nuclear factor NF-kappa-B p105 subunit (Homo sapiens) (P19838 whole entry, looked up): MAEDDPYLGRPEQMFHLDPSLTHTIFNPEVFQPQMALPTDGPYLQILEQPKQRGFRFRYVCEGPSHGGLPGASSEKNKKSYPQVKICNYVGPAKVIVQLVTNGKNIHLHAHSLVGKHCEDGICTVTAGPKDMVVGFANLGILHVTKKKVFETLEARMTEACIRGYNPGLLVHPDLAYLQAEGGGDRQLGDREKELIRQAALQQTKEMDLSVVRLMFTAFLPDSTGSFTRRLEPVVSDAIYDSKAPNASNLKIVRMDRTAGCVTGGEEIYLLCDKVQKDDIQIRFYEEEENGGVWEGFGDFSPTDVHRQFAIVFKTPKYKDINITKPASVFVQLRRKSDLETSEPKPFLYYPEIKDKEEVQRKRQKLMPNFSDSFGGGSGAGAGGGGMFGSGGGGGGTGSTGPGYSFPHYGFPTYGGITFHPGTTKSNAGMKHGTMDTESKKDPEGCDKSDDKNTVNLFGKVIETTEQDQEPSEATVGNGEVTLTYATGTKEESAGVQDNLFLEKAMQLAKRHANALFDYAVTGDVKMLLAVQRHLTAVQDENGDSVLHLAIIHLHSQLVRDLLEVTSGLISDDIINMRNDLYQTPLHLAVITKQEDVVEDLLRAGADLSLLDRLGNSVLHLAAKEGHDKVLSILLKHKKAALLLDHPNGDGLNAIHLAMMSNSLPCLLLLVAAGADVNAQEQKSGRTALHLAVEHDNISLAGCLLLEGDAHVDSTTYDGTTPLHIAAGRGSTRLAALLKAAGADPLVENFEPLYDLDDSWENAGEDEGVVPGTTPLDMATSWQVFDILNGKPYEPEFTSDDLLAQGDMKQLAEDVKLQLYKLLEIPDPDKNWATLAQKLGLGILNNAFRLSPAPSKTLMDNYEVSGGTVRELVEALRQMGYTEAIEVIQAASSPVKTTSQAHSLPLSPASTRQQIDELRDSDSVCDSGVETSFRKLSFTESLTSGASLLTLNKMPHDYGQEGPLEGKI
# Sequence of Nuclear factor erythroid 2-related factor 2 (Homo sapiens) (Q16236 whole entry, looked up): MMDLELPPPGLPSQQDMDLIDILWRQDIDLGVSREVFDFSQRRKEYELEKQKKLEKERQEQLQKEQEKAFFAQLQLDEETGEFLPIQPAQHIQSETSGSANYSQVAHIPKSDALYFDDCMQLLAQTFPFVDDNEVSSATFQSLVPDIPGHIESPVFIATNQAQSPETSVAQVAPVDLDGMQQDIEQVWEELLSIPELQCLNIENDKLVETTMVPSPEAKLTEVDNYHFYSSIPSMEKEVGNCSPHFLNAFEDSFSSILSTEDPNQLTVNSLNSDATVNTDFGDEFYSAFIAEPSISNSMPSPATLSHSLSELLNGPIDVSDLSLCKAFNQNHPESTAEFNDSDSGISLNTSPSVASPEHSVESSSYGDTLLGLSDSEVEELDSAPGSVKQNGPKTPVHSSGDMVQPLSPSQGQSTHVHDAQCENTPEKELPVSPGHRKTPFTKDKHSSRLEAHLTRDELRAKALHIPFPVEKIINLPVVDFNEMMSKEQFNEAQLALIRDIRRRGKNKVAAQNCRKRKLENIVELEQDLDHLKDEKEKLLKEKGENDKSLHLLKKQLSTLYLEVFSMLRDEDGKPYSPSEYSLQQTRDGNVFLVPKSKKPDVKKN
smiles,measurement,setting,value
O=c1[nH]c(=O)[nH]c(=O)[nH]1,outcome,[1],inactive
same,outcome,[2],inactive
same,outcome,[3],inactive
same,outcome,[4],inactive
same,outcome,[5],inactive
same,outcome,[6],inactive
same,outcome,[7],inactive
same,outcome,[8],inactive
same,outcome,[9],inactive
same,outcome,[10],inactive
same,outcome,"MYC, MYC (gene 4609)",inactive
same,outcome,[11],inactive
same,outcome,[12],inactive
same,outcome,[13],inactive
same,outcome,[14],inactive
same,outcome,[15],inactive
same,outcome,[16],inactive
same,outcome,[17],inactive
same,outcome,[18],inactive
same,outcome,[19],inactive
O=[N+]([O-])c1ccc(O)c([N+](=O)[O-])c1,AC50,[1],13.3 µM (active)
same,AC50,[2],60.3 µM (active)
same,AC50,[3],17.7 µM (active)
same,outcome,[4],inactive
same,outcome,[5],inactive
same,outcome,[6],inactive
same,AC50,[7],12 µM (active)
same,outcome,[8],inactive
same,AC50,[9],23.1 µM (active)
same,outcome,[10],inactive
same,AC50,"MYC, MYC (gene 4609)",89.6 µM (active)
same,outcome,[11],inactive
same,AC50,[12],13.2 µM (active)
same,AC50,[13],13 µM (active)
same,AC50,[14],13.1 µM (active)
same,AC50,[15],31.8 µM (active)
same,AC50,[16],25.2 µM (active)
same,AC50,[17],11.8 µM (active)
same,AC50,[18],12.7 µM (active)
same,AC50,[19],12.7 µM (active)
CCOP(=S)(OCC)Oc1nc(Cl)c(Cl)cc1Cl,outcome,[1],inactive
same,outcome,[2],inactive
same,outcome,[3],inactive
same,outcome,[4],inactive
same,outcome,[5],inactive
same,outcome,[6],inactive
same,outcome,[7],inactive
same,outcome,[8],inactive
same,outcome,[9],inactive
same,outcome,[10],inactive
same,outcome,"MYC, MYC (gene 4609)",inactive
same,outcome,[11],inactive
same,outcome,[12],inactive
same,outcome,[13],inactive
same,outcome,[14],inactive
same,outcome,[15],inactive
same,outcome,[16],inactive
same,outcome,[17],inactive
same,outcome,[18],inactive
same,outcome,[19],inactive
CCN1CCC2(CC1)COc1cc3c(cc12)N(C(=O)c1ccc(-c2ccc(-c4nnc(C)o4)cc2C)cc1)CC3,AC50,[1],13.4 µM (active)
same,AC50,[2],16 µM (active)
same,AC50,[3],31.8 µM (active)
same,AC50,[4],29.3 µM (active)
same,outcome,[5],inactive
same,AC50,[6],18.2 µM (active)
same,outcome,[7],inactive
same,AC50,[8],32.7 µM (active)
same,outcome,[9],inactive
same,AC50,[10],76.1 µM (active)
same,outcome,"MYC, MYC (gene 4609)",inactive
same,AC50,[11],46.8 µM (active)
same,AC50,[12],15.6 µM (active)
same,AC50,[13],46.8 µM (active)
same,AC50,[14],21.8 µM (active)
same,AC50,[15],22.7 µM (active)
same,AC50,[16],22.9 µM (active)
same,AC50,[17],28.4 µM (active)
same,outcome,[18],inactive
same,outcome,[19],inactive
